# Only a selection was taken, and the strongest signals are over-represented in it overall.
# B1: Pwp3 (Candida glabrata) (protein)
# chain: MGSSHHHHHHSSGLVPRGSHMASKNPVDFTTVCQFPDNFSKKPGFLATTARLGLWITGNSYKELLNYPGTFTLTTQQASTTTPNIQLRGTDLFTTIYGLTVYPLYLLVELQGYFVPTQSGMYTFSLTGSDDAAIIFIGNPSTFPCDAFKTWPQATANDITVTDSINPSRTLYMVKGVAYPLRIAYYNGLGNGVLNAAFTDPSGTKRTDWNGYIWQYDQCSTCTYK
# Tests used:
# Experiment in all cases: glycan array binding signal (z-score within array); higher = stronger binding
# Details in all cases: glycan notation: IUPAC condensed, linker removed
# [1] = molecular target: Fuc(a1-2)Gal(b1-4)GlcNAc(b1-3)Gal(b1-4)GlcNAc(b1-2)Man(a1-3)[Fuc(a1-2)Gal(b1-4)GlcNAc(b1-3)Gal(b1-4)GlcNAc(b1-2)Man(a1-6)]Man(b1-4)GlcNAc(b1-4)GlcNAc
# Summary of the method: (§1)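 Glycan array data came from 3228 arrays in the Consortium for Functional Glycomics database, and only arrays with an available protein sequence were kept. Glycan names were put into IUPAC-condensed notation, and columns mapping to the same glycan were averaged. The binding signal is a within-array Z-score, averaged across arrays of one protein sequence run at different concentrations or buffers and across linkers. A negative Z-score can be read as non-binding.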
# [2] = molecular target: Fuc(a1-2)Gal3S(b1-4)GlcNAc
# Summary of the method: as §1
# [3] = molecular target: Fuc(a1-2)[Gal(a1-3)]Gal(b1-3)GlcNAc(b1-6)GalNAc
# Summary of the method: as §1
# [4] = molecular target: Fuc(a1-2)[GalNAc(a1-3)]Gal(b1-3)GlcNAc(b1-3)GalNAc
# Summary of the method: as §1
# [5] = molecular target: Fuc(a1-2)[GalNAc(a1-3)]Gal(b1-4)GlcNAc(b1-2)Man(a1-3)[Fuc(a1-2)[GalNAc(a1-3)]Gal(b1-4)GlcNAc(b1-2)Man(a1-6)]Man(b1-4)GlcNAc(b1-4)GlcNAc
# Summary of the method: as §1
# [6] = molecular target: Fuc(a1-2)[GalNAc(a1-3)]Gal(b1-4)GlcNAc(b1-3)GalNAc
# Summary of the method: as §1
# [7] = molecular target: Fuc(a1-3)[Gal(b1-4)]Glc6S
# Summary of the method: as §1
# [8] = molecular target: Fuc(a1-3)[Gal(b1-4)]GlcNAc(b1-2)Man
# Summary of the method: as §1
# [9] = molecular target: Fuc(a1-3)[Gal(b1-4)]GlcNAc(b1-6)GalNAc
# Summary of the method: as §1
# [10] = molecular target: Gal(a1-4)Gal(b1-4)GlcNAc(b1-2)Man(a1-3)[Gal(a1-4)Gal(b1-4)GlcNAc(b1-2)Man(a1-6)]Man(b1-4)GlcNAc(b1-4)GlcNAc
# Summary of the method: as §1
# [11] = molecular target: Gal(a1-4)Gal(b1-4)GlcNAc(b1-3)Gal(b1-4)Glc
# Summary of the method: as §1
# Gal(b1-3)GalNAc = molecular target: Gal(b1-3)GalNAc
# Summary of the method: as §1
# [12] = molecular target: Gal(b1-3)GalNAc(b1-4)Gal(b1-4)Glc
# Summary of the method: as §1
# [13] = molecular target: Gal(b1-3)GlcNAc(b1-3)Gal(b1-3)GlcNAc
# Summary of the method: as §1
# [14] = molecular target: Gal(b1-3)[Fuc(a1-4)]GlcNAc
# Summary of the method: as §1
# [15] = molecular target: Gal(b1-4)GlcNAc(b1-2)Man(a1-3)[Gal(b1-4)GlcNAc(b1-2)Man(a1-6)][GlcNAc(b1-4)]Man(b1-4)GlcNAc(b1-4)[Fuc(a1-6)]GlcNAc
# Summary of the method: as §1
# [16] = molecular target: Gal(b1-4)GlcNAc(b1-2)[Gal(b1-4)GlcNAc(b1-4)]Man(a1-3)[Gal(b1-4)GlcNAc(b1-2)Man(a1-6)]Man(b1-4)GlcNAc(b1-4)GlcNAc
# Summary of the method: as §1
# [17] = molecular target: Gal(b1-4)GlcNAc(b1-2)[Gal(b1-4)GlcNAc(b1-6)]Man(a1-6)[GlcNAc(b1-4)][Gal(b1-4)GlcNAc(b1-2)[Gal(b1-4)GlcNAc(b1-4)]Man(a1-3)]Man(b1-4)GlcNAc(b1-4)[Fuc(a1-6)]GlcNAc
# Summary of the method: as §1
# [18] = molecular target: Gal(b1-4)GlcNAc(b1-3)Gal(b1-4)GlcNAc(b1-3)Gal(b1-4)GlcNAc(b1-3)Gal(b1-4)GlcNAc(b1-3)Gal(b1-4)GlcNAc(b1-2)Man(a1-3)[Gal(b1-4)GlcNAc(b1-3)Gal(b1-4)GlcNAc(b1-3)Gal(b1-4)GlcNAc(b1-3)Gal(b1-4)GlcNAc(b1-3)Gal(b1-4)GlcNAc(b1-2)Man(a1-6)]Man(b1-4)GlcNAc(b1-4)GlcNAc
# Summary of the method: as §1
# Gal(b1-6)Gal = molecular target: Gal(b1-6)Gal
# Summary of the method: as §1
# Gal3S(b1-3)GlcNAc = molecular target: Gal3S(b1-3)GlcNAc
# Summary of the method: as §1
# [19] = molecular target: Gal3S(b1-4)[Fuc(a1-3)]GlcNAc6S
# Summary of the method: as §1
# Gal6S(b1-4)Glc6S = molecular target: Gal6S(b1-4)Glc6S
# Summary of the method: as §1
# Gal6S(b1-4)GlcNAc = molecular target: Gal6S(b1-4)GlcNAc
# Summary of the method: as §1
# [20] = molecular target: GlcNAc(b1-2)Man(a1-3)[GlcNAc(b1-4)][GlcNAc(b1-2)Man(a1-6)]Man(b1-4)GlcNAc(b1-4)[Fuc(a1-6)]GlcNAc
# Summary of the method: as §1
# [21] = molecular target: GlcNAc(b1-3)Gal(b1-4)GlcNAc(b1-3)Gal(b1-4)GlcNAc(b1-3)Gal(b1-4)GlcNAc(b1-2)[GlcNAc(b1-3)Gal(b1-4)GlcNAc(b1-3)Gal(b1-4)GlcNAc(b1-3)Gal(b1-4)GlcNAc(b1-6)]Man(a1-6)[GlcNAc(b1-3)Gal(b1-4)GlcNAc(b1-3)Gal(b1-4)GlcNAc(b1-3)Gal(b1-4)GlcNAc(b1-2)Man(a1-3)]Man(b1-4)GlcNAc(b1-4)[Fuc(a1-6)]GlcNAc
# Summary of the method: as §1
# [22] = molecular target: GlcNAc(b1-3)Gal(b1-4)GlcNAc(b1-3)Gal(b1-4)GlcNAc(b1-3)Gal(b1-4)GlcNAc(b1-3)Gal(b1-4)GlcNAc(b1-2)Man(a1-3)[GlcNAc(b1-3)Gal(b1-4)GlcNAc(b1-3)Gal(b1-4)GlcNAc(b1-3)Gal(b1-4)GlcNAc(b1-3)Gal(b1-4)GlcNAc(b1-2)Man(a1-6)]Man(b1-4)GlcNAc(b1-4)GlcNAc
# Summary of the method: as §1
# [23] = molecular target: GlcNAc(b1-3)Gal(b1-4)GlcNAc(b1-3)Gal(b1-4)GlcNAc(b1-3)Gal(b1-4)GlcNAc(b1-3)Gal(b1-4)GlcNAc(b1-2)[GlcNAc(b1-3)Gal(b1-4)GlcNAc(b1-3)Gal(b1-4)GlcNAc(b1-3)Gal(b1-4)GlcNAc(b1-3)Gal(b1-4)GlcNAc(b1-6)]Man(a1-6)[GlcNAc(b1-3)Gal(b1-4)GlcNAc(b1-3)Gal(b1-4)GlcNAc(b1-3)Gal(b1-4)GlcNAc(b1-3)Gal(b1-4)GlcNAc(b1-2)Man(a1-3)]Man(b1-4)GlcNAc(b1-4)[Fuc(a1-6)]GlcNAc
# Summary of the method: as §1
# [24] = molecular target: Man(a1-2)Man(a1-2)Man(a1-6)[Man(a1-3)]Man
# Summary of the method: as §1
# [25] = molecular target: Man(a1-2)Man(a1-6)[Man(a1-3)]Man(a1-6)[Man(a1-2)Man(a1-2)Man(a1-3)]Man(b1-4)GlcNAc(b1-4)GlcNAc
# Summary of the method: as §1
# [26] = molecular target: Man(a1-3)[Man(a1-6)]Man(a1-6)[Man(a1-3)]Man
# Summary of the method: as §1
# Man(a1-6)Man = molecular target: Man(a1-6)Man
# Summary of the method: as §1
# [27] = molecular target: Neu5Ac(a2-3)Gal(b1-4)GlcNAc(b1-3)Gal(b1-4)GlcNAc(b1-3)GalNAc
# Summary of the method: as §1
# [28] = molecular target: Neu5Ac(a2-3)Gal(b1-4)GlcNAc(b1-3)Gal(b1-4)GlcNAc(b1-6)[Gal(b1-3)]GalNAc
# Summary of the method: as §1
# [29] = molecular target: Neu5Ac(a2-3)Gal(b1-4)[Fuc(a1-3)]GlcNAc
# Summary of the method: as §1
# [30] = molecular target: Neu5Ac(a2-3)Gal6S(b1-4)[Fuc(a1-3)]GlcNAc
# Summary of the method: as §1
# [31] = molecular target: Neu5Ac(a2-6)Gal(b1-4)GlcNAc(b1-2)Man(a1-3)Man(b1-4)GlcNAc(b1-4)GlcNAc
# Summary of the method: as §1
# [32] = molecular target: Neu5Ac(a2-6)Gal(b1-4)GlcNAc(b1-3)Gal(b1-4)GlcNAc(b1-6)[Gal(b1-3)]GalNAc
# Summary of the method: as §1
# [33] = molecular target: Neu5Ac(a2-8)Neu5Ac(a2-3)[GalNAc(b1-4)]Gal(b1-4)Glc
# Summary of the method: as §1
# [34] = molecular target: Neu5Ac(a2-8)Neu5Ac(a2-8)Neu5Ac(a2-3)Gal(b1-4)Glc
# Summary of the method: as §1
# [35] = molecular target: Neu5Ac(b2-6)Gal(b1-4)GlcNAc
# Summary of the method: as §1
# [36] = molecular target: Neu5Gc(a2-8)Neu5Gc(a2-3)Gal(b1-4)GlcNAc
# Summary of the method: as §1
binder,measurement,setting,value
B1,glycan array binding signal (z-score),[1],-0.363
same,glycan array binding signal (z-score),[2],-0.232
same,glycan array binding signal (z-score),[3],4.02
same,glycan array binding signal (z-score),[4],-0.434
same,glycan array binding signal (z-score),[5],3.9
same,glycan array binding signal (z-score),[6],3.75
same,glycan array binding signal (z-score),[7],5.3
same,glycan array binding signal (z-score),[8],-0.319
same,glycan array binding signal (z-score),[9],-0.516
same,glycan array binding signal (z-score),[10],-0.343
same,glycan array binding signal (z-score),[11],-0.304
same,glycan array binding signal (z-score),Gal(b1-3)GalNAc,-0.038
same,glycan array binding signal (z-score),[12],4.7
same,glycan array binding signal (z-score),[13],0.247
same,glycan array binding signal (z-score),[14],-0.246
same,glycan array binding signal (z-score),[15],-0.02
same,glycan array binding signal (z-score),[16],-1.19
same,glycan array binding signal (z-score),[17],-0.123
same,glycan array binding signal (z-score),[18],3.73
same,glycan array binding signal (z-score),Gal(b1-6)Gal,-0.446
same,glycan array binding signal (z-score),Gal3S(b1-3)GlcNAc,-0.36
same,glycan array binding signal (z-score),[19],-0.535
same,glycan array binding signal (z-score),Gal6S(b1-4)Glc6S,6.29
same,glycan array binding signal (z-score),Gal6S(b1-4)GlcNAc,0.319
same,glycan array binding signal (z-score),[20],-0.195
same,glycan array binding signal (z-score),[21],1.66
same,glycan array binding signal (z-score),[22],-0.439
same,glycan array binding signal (z-score),[23],4.05
same,glycan array binding signal (z-score),[24],-0.335
same,glycan array binding signal (z-score),[25],-0.066
same,glycan array binding signal (z-score),[26],4.4
same,glycan array binding signal (z-score),Man(a1-6)Man,-0.259
same,glycan array binding signal (z-score),[27],-0.424
same,glycan array binding signal (z-score),[28],2.29
same,glycan array binding signal (z-score),[29],0.139
same,glycan array binding signal (z-score),[30],-0.332
same,glycan array binding signal (z-score),[31],-0.617
same,glycan array binding signal (z-score),[32],0.018
same,glycan array binding signal (z-score),[33],4.12
same,glycan array binding signal (z-score),[34],-1.21
same,glycan array binding signal (z-score),[35],0.194
same,glycan array binding signal (z-score),[36],0.001
